Reference: PubChem BioAssay
Calls of active or inactive are those of the source. No rule for the calls is given here.

assay: inhibition of 3D7 malaria parasite growth – strain 3D7 (AID 2306);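 also: 0% = DMSO wells and 100% = chloroquine plus artemisinin control wells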; conditions: P. falciparum 3D7 erythrocytic growth, LDH absorbance, 72 h; at 2 µM; active compounds read high

Growth inhibition, active:
O=C(Nc1ccc(-c2nc3ccccc3[nH]2)cc1)c1cncc(Br)c1 95%, NCc1ccc(CNCc2ccc(-c3ccc(-c4nc5ccc(C(F)(F)F)cc5[nH]4)s3)cc2)cc1 95%, O=C(Nc1cccc(CN2CCN(Cc3ccc(O)cc3)CC2)c1)c1cccc(C(F)(F)F)c1 91%, O=C(Nc1ccc(C(F)(F)F)cc1)c1ccc(S(=O)(=O)NCC2CCCN(CC3CCCCC3)C2)cc1 (centres undefined) 93%, O=C(/C=C/c1ccc(Cl)c(Cl)c1)NCCCCCN1CCC(NC(=O)NC2CCCCCC2)CC1 99%, O=C(/C=C/c1ccc(Cl)cc1)NCCCCCN1CCCC(C(=O)Nc2ccc(Cl)c(Cl)c2)C1 (centres undefined) 96%, Cc1ccc2nc(C)cc(Nc3ccccc3O)c2c1 96%, COc1ccc(NC(=O)CSc2nc(-c3ccccc3Cl)ns2)cc1OC 97%, COc1c(Br)cc(Br)cc1C(C)=O 95%, COc1cc2c(cc1OCCN1CCC(N)CC1)N(C(=O)/C=C/c1ccccc1Cl)CC2 91%, COc1ccccc1C(=O)Nc1cccc(N2CCC(NCc3ccc(-n4cccn4)cc3)CC2)c1 86%, CC(C)c1cc(Oc2c(I)cc(CCNCc3ccccc3)cc2I)ccc1O 95%, Cc1cc(Nc2cccc(Cl)c2)nc2ccc(NC(=O)c3ccc(=O)[nH]c3)cc12 100%, O=C(O)c1ccc2nc(-c3ccccn3)c(-c3ccccn3)nc2c1 97%, Cc1cc(NN=Cc2cccc([N+](=O)[O-])c2)c2ccc(F)cc2n1 101%, OC1(Cc2ccccc2)CCN(Cc2cccc(-c3c[nH]c4nc(NC5CCCC5)ncc34)c2)CC1 96%, COC(=O)c1noc(C)c1I 99%, CC(C)(CNCc1ccc(C(F)(F)F)cc1)c1nc(-c2ccc(Cl)c(O)c2)c(-c2ccncc2)[nH]1 101%, CC1=C(C(=O)Nc2ccc(Cl)cc2)C(c2ccncc2)n2nc(C(F)(F)F)nc2N1 (centres undefined) 87%, O=C(Cc1cccnc1)N(Cc1ccc(-c2ccc(CNCc3cccnc3)cn2)cc1)C1CCN(Cc2ccccc2)CC1 93%, CS(=O)(=O)c1ccccc1CNC(=O)c1ccc(-c2ccc(-c3nc4ccc(C(F)(F)F)cc4[nH]3)s2)cc1 96%, Cc1ccc(NC(=O)c2cccc(C#N)c2)cc1-c1ccc(C(=O)Nc2ccncc2)cc1 94%, O=C(/C=C/c1ccc(Cl)c(Cl)c1)NC1CCC(CN2CCC(c3nc4ncccc4[nH]3)CC2)CC1 (centres undefined) 101%, OC(CNCc1cccc(Oc2ccc(Cl)cc2)c1)c1cc(C(F)(F)F)cc(C(F)(F)F)c1 (centres undefined) 99%, NC(=O)CCC(NC(=O)CNC(=O)Nc1cccc(C(F)(F)F)c1)C(=O)O (centres undefined) 97%, CS(=O)(=O)c1ccc(CNCc2ccc(-c3ccc(-c4nc5ccc(C(F)(F)F)cc5[nH]4)cc3)cc2)cc1 101%, O=C(Nc1ccc(Br)cc1)N(CCN1CCOCC1)CC(O)COc1ccc(Cl)c(F)c1 (centres undefined) 98%, COc1ccc(Nc2ncc3c(-c4cccc(NC(=O)Cc5ccncc5)c4)c[nH]c3n2)cc1OC 99%, CN(C)c1ccc(-c2ccc(C(=O)NC3CCN(Cc4ccc(C(C)(C)C)cc4)CC3)s2)cc1 95%, Cc1ccc(-c2cc(C(=O)Nc3ccc(S(=O)(=O)N4CCCCC4C)cc3)[nH]n2)c(O)c1 (centres undefined) 100%, CCn1c2ccccc2c2cc(C=NNc3cc(C)nc4ccccc34)ccc21 102%, CC(=O)Nc1ncc(C(=O)Nc2cccc(-c3ccc(-c4nc5ccc(C(F)(F)F)cc5[nH]4)cc3)c2)s1 101%, Cc1nc2nc(N)nc(N)c2c(C)c1Cc1cccc(F)c1 96%, O=[N+]([O-])c1ccc(/C=N/Nc2cc(-c3ccccc3)nc3ccccc23)o1 93%, CC(=O)Nc1nc(C(=O)Nc2ccc(-c3ccc(-c4nc5ccccc5[nH]4)cc3)cc2)cs1 100%, COc1cccc2cc(C(=O)N[C@@H](CC(C)C)C(=O)N[C@H](/C=N/N(C)C(=O)OC(C)(C)C)Cc3ccccc3)oc12 99%, Cc1cc(NN=Cc2ccc(Cl)cc2)c2cccc(C)c2n1 103%, Cc1onc(-c2ccccc2Cl)c1C(=O)Nc1cc(Cl)c(Cl)cc1Cl 90%, Cc1cccc2[nH]c(-c3ccc(-c4ccc(CN5CCC(CCN6CCCCC6)CC5)cc4)cc3)nc12 100%
